# Test results published in PubChem BioAssay AID1508600 (Functional Genomics Laboratory (NCATS/FGL), 2020).
# In all, about 53,000 sequences went through this assay and about 3,700 (7%) were called active. This is one part of a sample in which actives are shown more often than they occur. A number with no mark means an inactive call.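 The calls were made as follows: active = gene knockdowns whose robust z-score for IL-1 alpha signal is at least 2 or at most -2, so actives lie on both sides; inactive = the rest.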
# Experiment: Components of the Cytosolic LPS Sensing Pathway: Gene Identification via Genome-wide siRNA Screen;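 also: robust z of the log signal after scaling to non-targeting control siRNA wells of the plate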
# Details: RAW264.7 macrophages, IL-1a HTRF, actives lie on both sides, screened at 100 nM (by protocol), cells primed 5 h with Pam3CSK4 first
# In short: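 Using IL-1a HTRF as read-out, the screen measured release from RAW264.7 cells after 48h siRNA knockdown (100 nM), 5 h Pam3CSK4 priming and 24 h cytosolic LipidA. Values were expressed relative to negative-control wells as robust z-scores.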
row,Sequence,z-score
1,CCCGGUAUUAAAUUUAAUGTT against Aox4,0.807
2,GGUUGUAUUGGAUAUCAAGTT against Ceacam2,0.953
3,GGUACUCCUAGAACUCUACTT against 2410002F23Rik,1.01
4,GGAUUAAAGGCCAUAAGGATT against Zfp747,-0.813
5,GGAUUGAGUCCUAUGAAGGTT against Stard3nl,-1.09
6,GGCCAGGAGAAGAUUGAACTT against Ccdc42,0.00447
7,GGCUUUGUCUACACUUUCATT against Olfr1308,-1.02
8,GGUCCUGGACUUCAUGCUATT against Galnt6,2.75 (active)
9,GGAGCAAUUCUACCGCUACTT against Fbxw5,-2.14 (active)
10,GGAAUCGGUGUAUUCGUUUTT against Sectm1b,0.593
11,GGAGAUACUAUGUUGCAUUTT against Fgf9,0.537
12,GGGCUCCAAUUUGCUACCATT against Grp,0.342
13,GGCAAAAAUGAGAAAGAGATT against Hebp2,-0.643
14,GGUGUUGGAUUCCAAUCCCTT against Uba5,-0.462
15,CCUACCCAAACCUACUAAATT against Gpt2,-0.168
16,CGUCUGUCAGAAACUACACTT against Atrnl1,0.864
17,CCCGAAGAGCAAAAAAGAUTT against 1110004F10Rik,-1.5
18,GGACAAAGUAUUUGUGACCTT against Cd3d,0.00913
19,GGACUACUCCAGAAAGCUUTT against Wdfy3,-0.0605
20,GCUACUGACCAUUCUAACUTT against Tmem198b,0.264
21,GGCAUUCCUCUUGAAUAUUTT against Dck,-0.805
22,GCCUCGAUUCACCAAGUGUTT against Ghr,-0.663
23,GGCUUUCGCUAGAAAACUCTT against Sftpc,0.531

row,Sequence,z-score
1,GCAAAUCAGUCUAUCGCUGTT against Mcpt8,0.39
2,CCAGGUGUAACAAAAAAGATT against Dtl,1.09
3,GGGCUGAGGAGAAAAUGCATT against Meg3,-2.37 (active)
4,GGAAGUUGAAUACAUUGUCTT against Arntl,0.127
5,CCUGACAGUACCAAAAAAUTT against Pax4,-0.599
6,GGCAGAUUCAGACCUUCGATT against Sult1c2,-0.753
7,CGCAGGUGAGAGCAAUGUUTT against Lrrn4cl,-1.35
8,CCUCAUAUAUCCCUAAUUATT against Camk1g,-0.982
9,GGUAUAGCAAUUUCUACAATT against Chrna2,-0.174
10,GCGCGUGACAAGGAGGAUUTT against Ska3,1.03
11,GGUUAGCAGGGACCUAAUGTT against Zfp94,2.57 (active)
12,GCGGAGGAUAGAGCAAAUUTT against Upf3b,-0.0448
13,CCUUUUUUUGGUAACUCGUTT against Sox11,-0.0308
14,GCAUAGUCUUGUUAACCAGTT against Poldip3,-0.689
15,CCUAUUGAUUGUAUAUCCATT against Emc2,-0.429
16,GGCAAUCUCCUUUAAUUGATT against Zfp329,0.237
17,GGAGAUGAUCGACGAAGUATT against Tnnc1,0.914
18,UUUCAAUCUGUAGCUUUCCTT against Krt86,0.071
19,GGUUUUGACAUCACAUUCUTT against Mtfr2,1.34
20,GGAUAAUUAUAGGAAGAGCTT against Ncapd3,-0.507
21,CGACGAGGAAUAACCUCUCTT against Myh6,2.05 (active)
22,GGGAUAUUCAUUGACUUUGTT against Prr5,-1.88
23,GCUGCUAAUAUCAAUAACGTT against Prf1,-0.809

row,Sequence,z-score
1,GGUCAUCGAUAAGAAAAGATT against Hunk,-1.09
2,CGAUGAGCUAAGAGAGUCCTT against Cand2,3.09 (active)
3,GCGGCGAUACUUCUACUUGTT against Grk2,-0.584
4,GGAGAUGAUUUUGAACUUCTT against Retreg3,2.73 (active)
5,CCCUCAACCAUUGUUCGAGTT against Rasal1,-0.328
6,GGUCUGUAUCCCACUUUUCTT against Dalrd3,-2.15 (active)
7,GCCACUGUUUGAUCUGAAATT against Fhod1,0.943
8,GCGCAAACAACACAUCGUCTT against Ccpg1,0.503
9,GCAGGUGAAGAGUGAUUUUTT against Il10,0.318
10,GCAGACAGAAGAACACCAGTT against 1700024G13Rik,-0.177
11,GGAGAUUUCUGAAACUAGATT against Tiaf2,-2.09 (active)
12,GGCUGUCCAGACUAGUUCUTT against Lsm14b,-0.317
13,GCUUCUAACUCUGUGAGGGTT against Defb29,-2.8 (active)
14,GGACCAAGUGGAAGAAGCATT against Nkx1-2,-2.02 (active)
15,GGAAACAACUUUCUAUAACTT against Vmn1r195,-0.487
16,GGCUUACUUCAUUUCAGUUTT against Zfp526,0.0808
17,GGUGUCUUUGCUCUUAAUUTT against Sike1,0.277
18,GGUCAAAGAUGGAGUAAAUTT against Tmem87a,-2.31 (active)
19,GGCCAGUGAGCAGCAUUAUTT against Krt222,0.787
20,CCAAUUGUGAGAAGAGUGUTT against Cog7,-0.46
21,GCCUUGGAUAAACCAGACGTT against Mfsd4a,-2.38 (active)
22,GGAUUUCACUUGAGAAUGATT against Grem1,-0.905
23,GGAGACAACCUGUACUCAGTT against Zfp352,-3.18 (active)
